{
  "source": "PubChem BioAssay AID1345082",
  "about": "(National Center for Advancing Translational Sciences (NCATS), 2018)",
  "note": "The campaign covered roughly 94,000 compounds. About 4,000 (4.3%) were called active. Inconclusive results (about 29%) are left out. The entries come from a sample that favours actives as a whole. A number with no mark means an inactive call. Calls come from the whole dose curve; as a rule, active = well fitted inhibition curve with a large enough effect; inconclusive = small, poorly fitted or top-dose-only effect; inactive = no such curve, though single readings can be large or run the other way. % is set by controls: 0 for no effect and ±100 for the full control effect; potency is the fitted concentration of half-maximal effect.",
  "data": [
    {"assay": "Cytotoxic Profiling in NIH 3T3 Cell Line of Diverse Libraries Using Quantitative High-Throughput Screening; note: nearly all actives have a fitted effect of over 55% in size", "settings": "NIH 3T3 viability, CellTiter-Glo ATP luminescence, 48-72 h; series mostly up to 96.7 µM; activity change, negative = cytotoxicity: at the top concentration", "method_in_brief": "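Mouse fibroblast NIH 3T3 cells, 400 per well, received compound via pintool and were incubated for 48 or 72 hr prior to CellTiter-Glo ATP luminescence measurement.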", "values": [
      {"smiles": "COc1cccc(C(=O)Nc2ccc3c(c2)CN(Cc2ccc(OC)cc2OC)C(=O)CO3)c1", "activity change, negative = cytotoxicity": "-28.5%"},
      {"smiles": "C=CCNC(=O)c1ccc2ccnn2c1", "activity change, negative = cytotoxicity": "-2.27% [at 174 µM]"},
      {"smiles": "O=C1CCN([C@@H]2CCC[C@H]2O)c2cc3c(cc2CN1Cc1ccccc1)OCO3", "activity change, negative = cytotoxicity": "-22.9%"},
      {"smiles": "C=CCNC(=O)N[C@H]1C[C@@H](C(=O)N[C@H](Cc2c[nH]c3ccccc23)C(N)=O)N(C(=O)C=C(C)C)C1", "activity change, negative = cytotoxicity": "-1.24%"},
      {"smiles": "O=Cc1ccccc1-c1ccc(O)cc1", "Potency": "79.4 µM (active)"},
      {"smiles": "O=C1CC(c2ccccc2)N(Cc2cn[nH]c2-c2ccc(F)cc2)CCCCCN1", "note": "(stereo not drawn)", "Potency": "39.8 µM (active)"},
      {"smiles": "CCN1C(=O)COC[C@@H]1C(O)c1ccc(NC(=O)Cc2ccc(OC)cc2)cc1", "note": "(stereo partly drawn)", "outcome": "inactive [at 174 µM]"},
      {"smiles": "COCCn1c2c(c(=O)n1-c1ccccc1)CCN(Cc1cccc(C#N)c1)C2", "Potency": "100 µM (active)"},
      {"smiles": "CC1=C[C@@H](CNC(C)C)[C@H](C(C)C)C[C@H]1Cc1nnc(-c2ccc(N(C)C)cc2)o1", "Potency": "31.6 µM (active)"},
      {"smiles": "COc1cccc(S(=O)(=O)N2CCC3(CC2)CC2C(=O)NCCN2C3)c1", "note": "(stereo not drawn)", "activity change, negative = cytotoxicity": "-20.6%"},
      {"smiles": "CCn1cnnc1CC1CCN(C(=O)C2CCN(Cc3nc(-c4cccc(C)c4)oc3C)CC2)CC1", "activity change, negative = cytotoxicity": "-19%"},
      {"smiles": "CC(C)C(=O)N1CCOc2ccc(CN3CCc4ccccc4C3)cc2C1", "activity change, negative = cytotoxicity": "-17.2%"},
      {"smiles": "COc1ccc(Cn2c(=O)c(C(=O)N3CCN(C(=O)Nc4ccccc4)CC3)nc3cccnc32)cc1", "activity change, negative = cytotoxicity": "-14%"},
      {"smiles": "COc1ccc(-c2ccc(C(=O)NCc3ccc(F)cc3)cc2)nn1", "activity change, negative = cytotoxicity": "-1.17% [at 138 µM]"},
      {"smiles": "O=C(Cc1cccc(Cl)c1)N1CCCN(c2ccc3nnc(C4CC4)n3n2)CC1", "activity change, negative = cytotoxicity": "-5.27%"},
      {"smiles": "COc1ccc(C2Cn3cnc(C(=O)N4CCC(C(=O)NC5CCCC5)CC4)c3CO2)cc1", "note": "(stereo not drawn)", "activity change, negative = cytotoxicity": "-13.7%"},
      {"smiles": "O=C(CN1CCC2(CC1)NC(=O)CC2C(=O)O)NCCc1ccc(F)cc1", "note": "(stereo not drawn)", "activity change, negative = cytotoxicity": "-10.7%"},
      {"smiles": "Fc1cccc(-c2ncc[nH]2)c1", "activity change, negative = cytotoxicity": "-21.4% [at 230 µM]"},
      {"smiles": "COc1cccc(C(=O)N2CCC(c3nn(-c4ccccc4)c(=O)[nH]3)CC2)c1", "activity change, negative = cytotoxicity": "-22.9%"},
      {"smiles": "O=C1NC2(CCCN([S+](=O)([O-])c3ccccc3)C2)COc2ccccc21", "note": "(stereo not drawn)", "Potency": "22.4 µM (active)"},
      {"smiles": "O=C1NCc2ccccc2CC12CCN(CC1CCCCC1)C2", "note": "(stereo not drawn)", "activity change, negative = cytotoxicity": "-13.4%"},
      {"smiles": "CNC(=O)c1cc(C2CC2)nc2onc(C3CCCN(C(=O)OC)C3)c12", "note": "(stereo not drawn)", "activity change, negative = cytotoxicity": "-20.4%"},
      {"smiles": "COCCNC(=O)[C@@H]1CCC[C@@H](NCc2ccc(F)cc2)CN(C)C(=O)C1", "activity change, negative = cytotoxicity": "-11.3% [at 174 µM]"},
      {"smiles": "CN1C[C@@H]2CC[C@H](C1)N(Cc1cccc(OCCN3CCOCC3)c1)C2", "activity change, negative = cytotoxicity": "3.93%"},
      {"smiles": "CN1C[C@@H](NC(=O)c2ccc(C#N)cc2)C[C@H]1c1nc(-c2ccc(OC(F)(F)F)cc2)no1", "Potency": "39.8 µM (active)"},
      {"smiles": "CCc1cc(=O)n(CC(=O)Nc2cccc(C(C)=O)c2)c(-c2ccccc2)n1", "Potency": "35.5 µM (active)"},
      {"smiles": "COc1cccc(-c2ccc(CN3CCCC3C(=O)NCc3ccccc3Cl)cc2)c1", "note": "(stereo not drawn)", "Potency": "39.8 µM (active)"},
      {"smiles": "O=C1CCN(Cc2ccncc2)CCCC(C(=O)Nc2cccc(F)c2)CCN1", "note": "(stereo not drawn)", "activity change, negative = cytotoxicity": "-3.66%"},
      {"smiles": "Cc1ccc(OCCC2CCN(C(=O)c3cnccc3C)C2)cc1", "note": "(stereo not drawn)", "activity change, negative = cytotoxicity": "-16.8%"},
      {"smiles": "CC(C)c1ccc(CN2CCc3nc(N(C)C)[nH]c(=O)c3CC2)cc1", "activity change, negative = cytotoxicity": "-28.1%"},
      {"smiles": "OC[C@@H]1O[C@H](CNC2CCOCC2)[C@H](N2CCCC2)[C@@H]1O", "outcome": "inactive [at 138 µM]"},
      {"smiles": "COc1cccc(-c2ccc(CN3CCCC(NC(=O)NC4CCCC4)C3)cc2)c1", "note": "(stereo not drawn)", "activity change, negative = cytotoxicity": "-37.7%"},
      {"smiles": "Cc1ccc(-c2ccccc2CN2CCN([S+](=O)([O-])c3cccc(C(F)(F)F)c3)CC2)cc1Cl", "activity change, negative = cytotoxicity": "-40.4%"},
      {"smiles": "Cc1noc(C)c1[S+](=O)([O-])N1CCn2c(nnc2-c2ccccc2)C1", "outcome": "inactive"},
      {"smiles": "CC(=O)NC1CC2(CCN(C(=O)CCC(=O)O)CC2)c2ccccc21", "note": "(stereo not drawn)", "activity change, negative = cytotoxicity": "2.38%"},
      {"smiles": "O=C1NCc2ccccc2CC12CCN(Cc1ccc(CO)o1)C2", "note": "(stereo not drawn)", "activity change, negative = cytotoxicity": "-2.07%"},
      {"smiles": "O=C(NC1CC1)c1cc2n(n1)CCN(C(=O)c1ccc3n[nH]nc3c1)C2", "activity change, negative = cytotoxicity": "-13.9%"},
      {"smiles": "CC(C)C(=O)N1CCC2(CC1)OC(=O)N(Cc1ccccc1F)C2(C)c1ccccc1", "note": "(stereo not drawn)", "Potency": "44.7 µM (active)"},
      {"smiles": "CN(C)C(=O)c1nc(-c2ccc(Cl)cc2Cl)c2cnccn12", "activity change, negative = cytotoxicity": "-16%"},
      {"smiles": "CC(=O)N1CCC2(CC1)CN(C(=O)Cc1cccc(Cl)c1)CCO2", "activity change, negative = cytotoxicity": "3.86%"},
      {"smiles": "CC1=C[C@@H](CNC(C)C)[C@H](C(C)C)C[C@H]1Cc1nnc(-c2ccc(C)cc2)o1", "Potency": "50.1 µM (active)"},
      {"smiles": "CCCc1nc(NCC(c2ccccn2)N2CCOCC2)c2cnn(C)c2n1", "note": "(stereo not drawn)", "activity change, negative = cytotoxicity": "-21.1%"},
      {"smiles": "Cc1cnc(C2CCC2)n1CCNS(=O)(=O)c1cc(F)ccc1F", "activity change, negative = cytotoxicity": "0.793%"},
      {"smiles": "CN(C)CCN(C)C(=O)c1ccc2c(c1)NC(C)(COc1ccc3[nH]ccc3c1)CO2", "note": "(stereo not drawn)", "Potency": "79.4 µM (active)"},
      {"smiles": "O=C(NC1CCC(n2cc(C(=O)N3CCCC3)nn2)CC1)C(c1ccccc1)C1CCCC1", "note": "(stereo not drawn)", "activity change, negative = cytotoxicity": "-0.0895%"},
      {"smiles": "O=C(NCc1ccc2c(c1)OCO2)c1noc(-c2ccc(F)cc2)n1", "activity change, negative = cytotoxicity": "-28.9%"},
      {"smiles": "COCCC1(NC(=O)c2ccccc2)CCN(Cc2ccc(F)cc2F)CC1", "activity change, negative = cytotoxicity": "-5.71%"},
      {"smiles": "O=C1Nc2ccc(-c3ccccc3F)cc2C(=O)N2CCN(C(=O)c3cccs3)C[C@H]12", "activity change, negative = cytotoxicity": "-25.5%"}
    ]}
  ]
}
